esBAF inh: Bmi1 luciferase reporter increase in mESCs, primary screen, esBAF inhibitor project, mouse ES cells, Bmi1 luciferase knock-in, single point; AID 602393, 2012; 2% of 350,000 active; reporter increase, % at 12.5 µM; 24 h; 100% = twice the neutral-well signal; in the data active = activation above about 40%; inconclusive = no clear call, values can overlap the other calls;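 note: 0% = median of the plate's neutral control wells and 100% = double that signal; a rise in the Bmi1 reporter signal indicates esBAF inhibition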
MITF TRPM1 HTS: activators of MITF-driven TRPM1 promoter reporter, primary screen, cell-based, SK-MEL-5, luciferase, single point | SK-MEL-5 TRPM1-promoter luciferase, 24 h; % of positive control, neutral wells = 0 | AID 588334, 2011 | 0.75% of 300,000 active | activation, % at 12.5 µM;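 active = mean activation of at least 80% with every replicate also reaching 80%; inconclusive = mean reaches 80% but some replicate falls short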;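 note: 0% = neutral control wells and 100% = parthenolide positive control wells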
HSF1 inh: HSF1 inhibitors in luciferase reporter cells, primary screen, cell-based, NIH3T3, luminescence; NIH3T3-HGL HSE-luciferase, MG132-induced, luminescence 8 h; stronger effect = lower value; activity change, negative = inhibition, % at 7.5 µM (by protocol); 0.77% of 300,000 active; AID 2098, 2009;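 active = more than half of replicate wells show activity change below -50%, luminescence cut by over half; inconclusive = some wells, but at most half, below -50%; inactive = no replicate well below -50%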;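 note: luciferase reports HSF-1 transcriptional activity via heat shock element; 0% = median of DMSO wells and -100% = zero luminescence signal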
HSF-1 act: HSF-1 activators, primary screen, NIH3T3-HGL cells, MG132 stress, luminescence, single point; 1.7% of 300,000 active; NIH3T3-HGL HSF-1 luciferase reporter, 8 h; 100% = twice DMSO control signal; activation, % at 9 µM; AID 504408, 2011;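 active = mean replicate activation of at least 50% with a set share of replicates each reaching 50%; inconclusive = only one of those two conditions met; inactive = mean below 50% and too few replicates reaching it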;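 note: 0% = median of the neutral control wells and 100% = twice that signal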
Wnt act: Wnt/beta-catenin pathway activators, primary screen, cell-based, plate reader, single point. activation, % at 9.35 µM. 1.2% of 300,000 active. Wnt/beta-catenin reporter cell assay, activator; in the data active = activation above about 30%, passing the limit was not always enough; inconclusive = no clear call, values can overlap the other calls;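 note: 0% = neutral control wells and 100% = positive control wells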
Active calls of the source: *; ? = inconclusive; / = not tested or not shown. An excerpt weighted towards active compounds, which were near 3.9% of everything screened.

SMILES | esBAF inh | MITF TRPM1 HTS | HSF1 inh | HSF-1 act | Wnt act
CC1=NN(c2ccccc2)C(=O)C1N=Nc1ccccc1 (centres undefined) | / | 22 | 18 | 45 | 57*
COc1ccc(-c2csc(NC(=O)c3ccccc3C(=O)O)n2)cc1 | / | 4 | -7 | 7 | -5
C[C@H](CO)N1C[C@H](C)[C@H](CN(C)Cc2ccc(C(F)(F)F)cc2)OCCCC[C@H](C)Oc2ccc(NC(=O)Nc3ccc(C(F)(F)F)cc3)cc2C1=O | -2 | / | / | / | /
COc1cccc2c1-c1c(C(=O)O)cccc1C2=O | -3 | / | -5 | -26 | 0
O=C(Cc1c(O)c2ccccc2[nH]c1=O)NC1CCCCCC1 | 3 | 1 | -4 | 18 | 0
Cc1ccc(S(=O)(=O)Nc2ccc3c(c2)C(=O)N([C@@H](C)CO)C[C@H](C)[C@@H](CN(C)C(=O)c2ccncc2)OCCCC[C@@H](C)O3)cc1 | 2 | / | / | / | /
NC(N)=NC(=O)c1nc(Cl)c(N2CCCCCC2)nc1N | 59* | 126* | / | / | 21
Cc1cccc(C(=O)NNS(=O)(=O)c2ccc(F)cc2)c1 | 42* | / | 3 | 14 | 0
Cc1ccc(NC(=O)c2ccc(CSc3nnc(C)s3)cc2)cc1 | 17 | 70 | 15 | ? | -3
Cc1ccc(S(=O)(=O)Nc2ccc3c(c2)CC(=O)N([C@@H](C)CO)C[C@@H](C)[C@@H](CN(C)Cc2ccc(C(=O)Nc4ccccc4N)cc2)O3)cc1 | -6 | / | / | / | /
CC(=O)c1cccc(NC(=O)CN2C(=S)NC(C)(C)CC2C)c1 (centres undefined) | / | -5 | -62* | -71 | -1
CC(C)NC(=O)N(O)C1N(Cc2ccc3c(c2)OCO3)C(=S)SC1(C)C (centres undefined) | 14 | -6 | -58* | -67 | /
O=C(C[C@@H]1C=C[C@H](NC(=O)c2ccccn2)[C@@H](CO)O1)NCc1cccc(F)c1 | 1 | / | / | / | /
C[C@@H]1CN([C@@H](C)CO)C(=O)Cc2cc(NS(C)(=O)=O)ccc2O[C@@H]1CN(C)C(=O)Nc1ccc(C(F)(F)F)cc1 | 1 | / | / | / | /
COc1cccc(C(=O)CSc2nccn2C)c1 | 44* | / | 27 | 40 | 6
O=C(CSc1ncc(-c2ccccc2)[nH]1)Nc1ccccc1F | ? | 88* | 17 | 22 | 19
Cc1ccccc1-c1nc2sc3c(c2c(=O)n1N)CCCC3 | -7 | / | -60* | -69 | 12
C[C@@H](O)C#Cc1cnc2c(c1)C(=O)N([C@@H](C)CO)C[C@H](C)[C@@H](CN(C)Cc1ccc(-c3ccccc3)cc1)O2 | -25 | / | / | / | /
O=C(N/N=C/c1cccc(NC(=O)c2ccc(Cl)cc2)c1)c1ccc(O)cc1 | ? | 58 | 19 | 23 | 0
O=C(O)C(=O)/C(=C\c1ccccc1)c1ccc2ccccc2n1 | 37 | 6 | 10 | 12 | /
O=C(CN1C(=O)CCC1=O)Nc1nc(-c2ccccn2)cs1 | -3 | 0 | -7 | 10 | -1
O=C(NC1CCCC1)C1CCCN1C(=O)Nc1ccccc1 (centres undefined) | 1 | / | 2 | 5 | 2
CCOC(=O)c1sc(NC(=O)OC)c(C(=O)OC)c1C | -2 | -3 | -4 | 6 | 1
CC=Cc1ccc2n(c1=O)C[C@H]1[C@H](CO)[C@@H](C(=O)NCC)N(Cc3ccccc3Cl)[C@@H]21 (mixture of isomers) | 5 | / | / | / | /
C[C@@H]1CN([C@H](C)CO)C(=O)Cc2cc(NS(C)(=O)=O)ccc2O[C@@H]1CN(C)Cc1ccc2c(c1)OCO2 | 0 | / | / | / | /
SMILES | esBAF inh | MITF TRPM1 HTS | HSF1 inh | HSF-1 act | Wnt act
CCCCN(C(=O)COC(=O)COc1c(C)cc(C)cc1C)c1c(N)n(CCC)c(=O)[nH]c1=O | / | -5 | -69* | -75 | -3
CC1(C)CC(=O)C(=Cc2cn(-c3ccccc3)nc2-c2ccc(Cl)cc2)C(=O)C1 | 83* | 13 | ? | -13 | /
Cc1ccc(OCC(=O)Nc2ccccc2F)cc1 | / | / | 10 | 56* | 41*
Cc1ccc(-c2c3c(nc4sc(C(N)=O)c(N)c24)CCC3)cc1 | / | -4 | -8 | -18 | /
O=C(NCCc1ccc(Cl)cc1)c1ccc2c(c1)OCO2 | / | 46 | 64 | 99* | 37*
COc1ccc2c(c1)CCc1c(C(=O)NCc3ccco3)noc1-2 | 42* | 100* | 36 | 29 | 21
Cc1ccccc1S(=O)(=O)N1[C@@H](C#N)[C@@H](c2ccccc2)[C@@H]1CO | -6 | / | / | / | /
O=C(Nc1ccccc1F)c1ccc2ncsc2c1 | 57* | 64 | -8 | 4 | 17
CO[C@@H](CN(C)S(=O)(=O)c1ccc(F)cc1)[C@@H](C)CN([C@@H](C)CO)S(=O)(=O)c1cccc(Cl)c1 | -5 | / | / | / | /
CCOc1ccc(CCNC(=O)/C=C/c2ccco2)cc1OCC | 2 | 20 | 5 | -18 | 34*
Cc1noc(C)c1NC(=O)Nc1cccc2c1O[C@H](CN(C)C)[C@H](C)CN([C@@H](C)CO)C2=O | 2 | / | / | / | /
Cc1ccc(C(=O)NC(=S)Nc2cccc3nsnc23)cc1 | 63* | 9 | 10 | 13 | /
COc1ncccc1-c1nnn(-c2ccc(Cl)nc2)n1 | 19 | 70 | 12 | 9 | 11
CC(C)c1ccc2oc(=O)cc(CN3CCCCC3)c2c1 | 0 | 0 | -54* | -62 | 3
CC(=O)N1CCn2c3ccc(C)cc3c3cccc1c32 | 30 | / | 36 | 65* | 21
CCCCN1CC(O)=C(c2nc3ccccc3s2)C1=N | 58* | 72 | 19 | 9 | -1
O=C(O)CCCNC(=O)C(c1ccccc1)c1ccccc1 | / | 7 | -3 | -9 | 0
S=C(NCCc1ccccc1)NN=C1CCCCCC1 | / | 22 | 46 | 67* | 1
O=C(c1ccccc1)N1CCN(C(=O)c2ccccc2Br)CC1 | 6 | / | -5 | -10 | -5
O=C(COC(=O)Cn1cnc2ccccc21)Nc1cc2c(cc1Cl)C(=O)c1ccccc1C2=O | 52* | 1 | 52 | 74* | -1
CC(C)OP(=O)(Nc1cccc2ccccc12)OC(C)C | / | -4 | 4 | -1 | 67*
CC(=O)/C=C\c1ccccc1OC(=O)c1cc2ccccc2oc1=O | 12 | -9 | 21 | 29 | -1
N#Cc1ccc(OCCN2CCc3ccccc3C2)cc1 | / | / | 37 | 85* | 6
Cc1ccc(C(=O)Nc2ncc(C)s2)s1 | -24 | 5 | 30 | 70* | 20
CC(C)NC(=O)N[C@@H]1CC[C@H](CCNS(=O)(=O)c2ccc(F)cc2)O[C@H]1CO | 0 | / | / | / | /
COc1ccc(C2CC(=O)N(C)c3ccccc3S2)cc1OC (centres undefined) | 28 | 35 | 9 | 27 | 54*
Clc1ccc(/C=N/Nc2ccccn2)cc1 | 43* | 31 | 12 | 46 | 56*
